Source: PubChem BioAssay AID624139 (Broad Institute, 2012)
Among all 17,000 compounds or so, about 220 (1.3%) were called active.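 Rule for the calls: active = spot fluorescence over background significantly raised, with a chance value under 7% in all four replicate spots of the compound; inactive = the rest.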 Many of the other results were omitted from the sample, so actives are more common in it than they were.

Target: Nuclear factor NF-kappa-B p105 subunit (Homo sapiens) (UniProt P19838)
Assay: binders of NF-kB p50 subunit, primary screen, biochemical, small molecule microarray, anti-His fluorescence (AID 624139);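 note: probe protein is his-tagged human p50 processed subunit at 1 µg/ml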
Conditions: anti-His fluorescence binding

Sequence of Nuclear factor NF-kappa-B p105 subunit (Homo sapiens) (P19838 1-433 limits assumed): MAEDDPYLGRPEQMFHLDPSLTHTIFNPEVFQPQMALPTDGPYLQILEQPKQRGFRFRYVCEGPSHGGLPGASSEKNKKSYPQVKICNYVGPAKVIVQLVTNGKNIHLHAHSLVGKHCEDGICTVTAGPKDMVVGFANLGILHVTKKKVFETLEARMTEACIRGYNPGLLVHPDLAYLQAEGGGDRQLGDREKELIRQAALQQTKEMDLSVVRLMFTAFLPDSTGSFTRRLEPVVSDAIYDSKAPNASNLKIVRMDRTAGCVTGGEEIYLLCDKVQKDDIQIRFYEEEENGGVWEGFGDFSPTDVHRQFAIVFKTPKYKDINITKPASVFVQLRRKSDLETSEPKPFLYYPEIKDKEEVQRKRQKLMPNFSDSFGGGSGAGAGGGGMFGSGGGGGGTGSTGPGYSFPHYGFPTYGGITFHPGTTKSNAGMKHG

outcome, inactive:
Cc1cc(C)c(NC(=O)CCCC(=O)O)c(C)c1
O=C(CNS(=O)(=O)c1cccc(C(F)(F)F)c1)Nc1ccccc1F
Cc1noc(C)c1S(=O)(=O)N(C)C[C@@H]1OCCCC[C@H](C)Oc2ccc(NC(=O)NC(C)C)cc2C(=O)N([C@H](C)CO)C[C@@H]1C
CCOC(=O)c1nnn(-c2nonc2-n2cccc2)c1CN1CCOCC1
Cc1cccc(NC(=O)CN2C(=O)CNC2=O)c1
C[C@H]1CN([C@@H](C)CO)C(=O)CCCn2cc(nn2)CO[C@@H]1CN(C)S(=O)(=O)c1ccc(-n2cccn2)cc1
Cc1c(C(=O)NC(=S)NCc2cccnc2)oc2ccccc12
O=C1O[C@@H](c2ccccc2)[C@@H](c2ccccc2)N2[C@@H](c3ccccc3OCCO)[C@]3(C(=O)Nc4ccccc43)[C@@H](C(=O)N3CCCCCCC3)[C@H]12
C[C@@H]1CCCCO[C@H](CN(C)C)[C@H](C)CN([C@@H](C)CO)C(=O)c2cc(NC(=O)Cc3ccccc3)ccc2O1
CC1(C)CC[C@@]2(C(=O)O)C(C1)C1=CCC3[C@@]4(C)CC[C@H](O)C(C)(C)C4CC[C@@]3(C)[C@]1(C)C[C@H]2O (some centres not stated)
COc1ccc(CN(C)C[C@H]2Oc3ccc(NC(=O)Cc4ccccc4)cc3CC(=O)N([C@@H](C)CO)C[C@@H]2C)cc1
CNC[C@@H]1Oc2c(NC(=O)C3CCOCC3)cccc2C(=O)N([C@@H](C)CO)C[C@H]1C
C/C(=C/CC[C@@H](CO)[C@H]1CC[C@@]2(C)[C@@H]3CC[C@H]4C(C)(C)[C@@H](O[C@@H]5O[C@H](CO)[C@@H](O)[C@H](O)[C@H]5O)C[C@H](O)[C@@]45C[C@@]35CC[C@]12C)CO
C[C@H](CO)N1C[C@H](C)[C@@H](CN(C)C(=O)Nc2ccccc2)Oc2ccc(N(C)C)cc2C1=O
C[C@@H]1CN([C@H](C)CO)C(=O)c2cccc(NS(C)(=O)=O)c2O[C@@H]1CN(C)S(=O)(=O)c1cccs1
C[C@H](CO)N1C[C@H](C)[C@@H](CN(C)C)OCCCC[C@H](C)Oc2ccc(NC(=O)C3CCCCC3)cc2C1=O
C[C@@H]1CN([C@H](C)CO)C(=O)Cc2cc(NC(=O)CCCN(C)C)ccc2O[C@@H]1CN(C)S(=O)(=O)c1cccs1
C[C@H](CO)N1C[C@H](C)[C@@H](CN(C)CC2CC2)Oc2ccc(NC(=O)Nc3ccccc3)cc2CC1=O
C[C@H](CO)N1C[C@H](C)[C@H](CN(C)C(=O)CCC(F)(F)F)OCCCC[C@H](C)Oc2ccc(NS(C)(=O)=O)cc2C1=O
Cc1noc(C)c1S(=O)(=O)Nc1ccc2c(c1)CC(=O)N([C@H](C)CO)C[C@@H](C)[C@@H](CN(C)C)O2
C[C@@H]1CN([C@@H](C)CO)C(=O)Cc2cc(NC(=O)Cc3ccccc3)ccc2O[C@@H]1CN(C)C(=O)Nc1ccc2c(c1)OCO2
C[C@H](CO)N1C[C@H](C)[C@@H](CN(C)C(=O)C2CCCCC2)OCCCC[C@H](C)Oc2ccc(N(C)C)cc2C1=O
